Experimental data reported in PubChem BioAssay (Tox21).
Inconclusive results are not listed. Active and inactive are the calls of the source. Unless noted, calls come from the whole dose curve; as a rule, active = well fitted curve in the direction sought with a large enough effect in the repeat runs; inconclusive = weak or mixed curves; inactive = no such curve, though single readings can be large; an effect the other way counts as inactive or inconclusive.

What was measured:
[1] = molecular target: Luciferin 4-monooxygenase (Photinus pyralis) (UniProt P08659); assay: qHTS assay to identify small molecule inhibitors of firefly luciferase (AID 1224835); note: series mostly up to about 120 µM; nearly all actives have a fitted effect of over 25% in size
Method in brief: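 Quantitative HTS format; KM concentrations of both substrates. Purified P. pyralis FLuc activity quantified from luminescence images.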

[2] = qHTS assay to identify small molecule agonists of the constitutive androstane receptor (CAR) signaling pathway - cell viability counter screen (AID 1224836); note: series mostly up to about 92 µM; nearly all actives have a fitted effect of over 45% in size
Method in brief: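 HepG2-CYP2B6-hCAR, 2500 cells/well, 4 h pre-incubation; cpd 15 conc + PK11195 0.75 uM final; 23 h, 37 C/5% CO2; CellTiter-Fluor, fluorescence.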

[3] = qHTS assay to identify small molecule antagonists of the constitutive androstane receptor (CAR) signaling pathway - cell viability counter screen (AID 1224837); note: series mostly up to about 92 µM; nearly all actives have a fitted effect of over 45% in size
Method in brief: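 HepG2-CYP2B6-hCAR cells, 2500/well, 4 hr pre-incubation; compound titration, 15 conc.; CITCO 50 nM final; 23 hr, 37 C/5% CO2; CellTiter-Fluor, fluorescence intensity.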

[4] = molecular target: Nuclear receptor subfamily 1 group I member 3 (Homo sapiens) (UniProt Q14994); assay: qHTS assay to identify small molecule antagonists of the constitutive androstane receptor (CAR) signaling pathway (AID 1224838);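 note: HepG2 cells stably expressing hCAR with CYP2B6 luciferase reporter stimulated by CITCO; nearly all actives have a fitted effect of over 40% in size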
Method in brief: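 HepG2-CYP2B6-hCAR cells; 4 h pre-incubation; cpd (15 conc) + CITCO 50 nM final; 24 h, 37 C/5% CO2; ONE-Glo, luminescence.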

[5] = molecular target: Nuclear receptor subfamily 1 group I member 3 (Homo sapiens) (UniProt Q14994); assay: qHTS assay to identify small molecule agonists of the constitutive androstane receptor (CAR) signaling pathway (AID 1224839);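 note: HepG2 cells stably carrying human CAR and a CYP2B6 luciferase reporter; series mostly up to about 92 µM; nearly all actives have a fitted effect of over 15% in size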
Method in brief: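 HepG2-CYP2B6-hCAR cells, 2500/well, 4 h pre-incubation; compounds 15 conc.; PK11195 0.75 uM final; 24 h, 37 C/5% CO2; ONE-Glo luciferase read.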

[6] = qHTS assay to identify small molecule antagonists of the estrogen related receptor signaling pathway with the pleiotropic PPARgamma coactivator (PGC) from Tox21 10K library - cell viability counter screen (AID 1224840; active = well fitted cell-killing curve with a large enough effect in the repeat runs, not every such curve was filed as active; note: nearly all actives have a fitted effect of over 40% in size)
Method in brief: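 PGC/ERR cells, 2,000/well; 6 h pre-incubation 37 C/5% CO2; cpd in DMSO via pin tool; 17.5 h 37 C; CellTiter-Fluor, 30 min; fluorescence.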

[7] = qHTS assay to identify small molecule antagonists of the estrogen related receptor signaling pathway with the pleiotropic PPARgamma coactivator (PGC) from Tox21 10K library (AID 1224841; call rule not given here; note: series mostly up to about 92 µM; actives are mostly falling curves and most rising ones were filed inactive; nearly all actives have a fitted effect of over 50% in size)
Method in brief: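 PGC/ERR cell line, 2,000 cells/well; 6 h pre-incubation 37 C/5% CO2; compounds (DMSO) pinned in; 18 h, 37 C; One-Glo, 30 min RT; luminescence.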

[8] = qHTS assay to identify small molecule agonists of the estrogen related receptor signaling pathway with the pleiotropic PPARgamma coactivator (PGC) from Tox21 10K library (AID 1224842); note: nearly all actives have a fitted effect of over 15% in size
Method in brief: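 PGC/ERR reporter cells (NTP line) were seeded 2,000 per well, rested 6 h at 37 C/5% CO2, then pin-dosed with compounds in DMSO for 18 h at 37 C; luciferase read by One-Glo luminescence after 30 min at room temperature.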

[9] = molecular target: Thyrotropin receptor (Homo sapiens) (UniProt P16473); assay: qHTS assay to identify small molecule agonists of the thyroid stimulating hormone receptor (TSHR) signaling pathway (AID 1224843; calls by dose curve; note: nearly all actives have a fitted effect of over 45% in size)
Method in brief: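 Cell line HEK293 with TSHR; density 800/well. Exposure 30 min RT. Readout HTRF cAMP (cAMP-d2/anti-cAMP-cryptate), 1 h RT before reading.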

[10] = qHTS assay to identify small molecule agonists of the hypoxia (HIF-1) signaling pathway - cell viability counter screen (AID 1224844; calls by dose curve; note: nearly all actives have a fitted effect of over 50% in size)
Method in brief: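 ME-180 HRE-bla cells, 2,000/well, 0.5% dialyzed FBS; 5 hr settle, 17 hr compound at 37C/5% CO2; CCF4-AM reporter read first, then CellTiter-Glo luminescence after 30 min RT.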

[11] = qHTS assay to identify small molecule agonists of the hypoxia (HIF-1) signaling pathway (AID 1224846; active = well fitted activation curve with a large enough effect in the signal ratio in the repeat runs, not every such curve was filed as active; the % refers to the signal ratio)
Method in brief: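 Cell line: CellSensor HRE-bla ME-180; 2,000 cells/well; 0.5% dialyzed FBS; 5 h preincubation; DMSO compound pin transfer; 17 h, 37C, 5% CO2; CCF4-AM added; bla FRET signal scored for activation.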

[12] = qHTS assay to identify small molecule agonists of H2AX - cell viability counter screen (AID 1224847; calls by dose curve; note: top concentration of the series differs between compounds; nearly all actives have a fitted effect of over 30% in size)
Method in brief: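 Cells plated first: CHO-K1, 1000 per well in 10% FBS medium, incubated overnight at 37C. Then 15-point compound titration added (final DMSO 0.76%) for 3 hr. Finally CellTiter-Glo added and luminescence read.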

[13] = qHTS assay to identify small molecule antagonists of the estrogen related receptor (ERR) signaling pathway from Tox21 library (AID 1224848); note: nearly all actives have a fitted effect of over 50% in size
Method in brief: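 Screening used an ERR reporter line supplied by NTP, exposed for 18 h at 37 C to library compounds delivered in DMSO. Signal was luciferase luminescence developed with ONE-Glo at room temperature for 30 min.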

[14] = qHTS assay to identify small molecule agonists of the estrogen related receptor (ERR) signaling pathway from Tox21 library (AID 1224849; calls by dose curve; note: nearly all actives have a fitted effect of over 15% in size)
Method in brief: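 ERR cells, 6 h pre-incubation 37 C/5% CO2; cpd in DMSO pinned; 18 h 37 C; ONE-Glo added, 30 min RT; luminescence read. Agonist mode, qHTS.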

[15] = qHTS RealTime-Glo MT Cell Viability Assay in HepG2 cells - 24 hour (AID 1224867); note: nearly all actives have a fitted effect of over 50% in size
Method in brief: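 Tox21 10K library screened in qHTS format on HepG2 cells carrying RealTime-Glo reagents. Compounds were added after a 5 h preincubation, and the luminescent signal from continuous culture was measured repeatedly during 40 h treatment.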

[16] = qHTS RealTime-Glo MT Cell Viability Assay in HEK293 cells - 32 hour (AID 1224868)
Method in brief: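 Luminescence generated by NanoLuc from substrate produced by living HEK293 cells served as the viability signal. Each value reflects the reading at its stated time point during continuous 40 h compound exposure at 37 C.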

[17] = qHTS RealTime-Glo MT Cell Viability Assay in HepG2 cells - 40 hour (AID 1224870); note: nearly all actives have a fitted effect of over 50% in size
Method in brief: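 HepG2 cells mixed with RealTime-Glo MT reagents (NanoLuc plus cell-permeant prosubstrate) were seeded at 600 cells/well, incubated 5 h at 37 C/5% CO2, then pinned with compounds in DMSO; nonlytic luminescence tracked viability during 40 h treatment.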

[18] = A CellTox Green Cytotoxicity Assay to monitor cytotoxicity in HEK293 cells - 40 hour (AID 1224871); note: nearly all actives have a fitted effect of over 45% in size
Method in brief: (§1)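 Nonlytic real-time cytotoxicity: HEK293 + CellTox Green reagent plated, 5 h preincubation, pintool compound addition (23 nL in DMSO), 37 C for 40 h, fluorescence measured at successive time points.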

[19] = qHTS assay to identify small molecule agonists of H2AX (AID 1224845; active = well fitted activation curve with a large enough effect in the signal ratio in the repeat runs, not every such curve was filed as active; the % refers to the signal ratio)
Method in brief: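 Wild-type CHO-K1 cells plated overnight, then exposed 3 hr at 37C to compounds at 15 concentrations (0.76% DMSO). Lysed, then HTRF anti-pH2AX(S139)-cryptate/anti-H2AX-d2 detection after 24 hr at room temperature; emissions 665 and 620 nm.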

[20] = A CellTox Green Cytotoxicity Assay to monitor cytotoxicity in HEK293 cells - 0 hour (AID 1224869); note: nearly all actives have a fitted effect of over 50% in size
Method in brief: as §1
% is set by controls: 0 for no effect and ±100 for the full control effect.

Chain of Luciferin 4-monooxygenase (Photinus pyralis) (P08659 whole entry, looked up): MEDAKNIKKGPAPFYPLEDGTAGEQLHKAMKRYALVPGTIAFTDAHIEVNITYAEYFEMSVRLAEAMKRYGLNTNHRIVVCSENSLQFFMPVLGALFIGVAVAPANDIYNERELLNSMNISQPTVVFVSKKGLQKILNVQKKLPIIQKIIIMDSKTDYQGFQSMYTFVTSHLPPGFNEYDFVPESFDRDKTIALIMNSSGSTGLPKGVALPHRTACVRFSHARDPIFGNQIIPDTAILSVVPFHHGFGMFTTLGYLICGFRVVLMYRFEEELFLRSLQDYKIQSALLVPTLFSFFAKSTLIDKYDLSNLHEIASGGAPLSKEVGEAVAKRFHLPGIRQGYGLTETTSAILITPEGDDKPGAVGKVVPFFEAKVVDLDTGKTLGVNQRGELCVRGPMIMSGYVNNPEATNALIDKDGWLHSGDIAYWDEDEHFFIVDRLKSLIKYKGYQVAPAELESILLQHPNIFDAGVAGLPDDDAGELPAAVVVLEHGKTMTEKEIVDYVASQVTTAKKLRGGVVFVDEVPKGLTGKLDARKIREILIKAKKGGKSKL
Chain of Nuclear receptor subfamily 1 group I member 3 (Homo sapiens) (Q14994 whole entry, looked up): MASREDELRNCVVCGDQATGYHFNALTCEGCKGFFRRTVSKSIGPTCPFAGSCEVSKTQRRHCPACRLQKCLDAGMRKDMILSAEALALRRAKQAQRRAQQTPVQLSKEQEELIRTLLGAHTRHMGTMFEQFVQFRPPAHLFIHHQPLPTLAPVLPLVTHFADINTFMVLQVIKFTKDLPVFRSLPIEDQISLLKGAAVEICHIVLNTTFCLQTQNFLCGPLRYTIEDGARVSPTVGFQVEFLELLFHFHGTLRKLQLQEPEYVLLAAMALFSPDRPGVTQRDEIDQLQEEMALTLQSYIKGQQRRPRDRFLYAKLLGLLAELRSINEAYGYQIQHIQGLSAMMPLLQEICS
Chain of Thyrotropin receptor (Homo sapiens) (P16473 whole entry, looked up): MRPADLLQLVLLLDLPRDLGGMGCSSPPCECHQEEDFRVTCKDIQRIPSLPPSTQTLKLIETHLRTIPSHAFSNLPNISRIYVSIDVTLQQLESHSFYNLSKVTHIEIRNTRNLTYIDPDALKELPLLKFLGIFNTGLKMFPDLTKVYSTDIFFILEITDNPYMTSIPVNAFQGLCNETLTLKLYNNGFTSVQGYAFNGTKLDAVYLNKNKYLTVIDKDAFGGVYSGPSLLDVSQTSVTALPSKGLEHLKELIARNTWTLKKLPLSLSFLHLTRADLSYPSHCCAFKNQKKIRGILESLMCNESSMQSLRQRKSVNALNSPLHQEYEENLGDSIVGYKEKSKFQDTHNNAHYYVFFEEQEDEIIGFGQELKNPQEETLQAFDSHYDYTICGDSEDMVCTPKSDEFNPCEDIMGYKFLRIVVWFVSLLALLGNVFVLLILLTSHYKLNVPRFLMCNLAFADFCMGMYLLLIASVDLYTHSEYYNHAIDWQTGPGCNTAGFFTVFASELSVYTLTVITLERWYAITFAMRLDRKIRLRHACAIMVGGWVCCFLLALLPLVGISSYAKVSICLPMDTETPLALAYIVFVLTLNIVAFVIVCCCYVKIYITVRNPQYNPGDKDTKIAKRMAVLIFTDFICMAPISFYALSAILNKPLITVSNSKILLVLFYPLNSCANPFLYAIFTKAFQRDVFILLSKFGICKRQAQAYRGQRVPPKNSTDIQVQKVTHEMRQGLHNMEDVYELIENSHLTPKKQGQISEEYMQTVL

CCOC(=O)COC(=O)c1ccccc1C(=O)OCC
inactive: Potency [1] | outcome [2] | outcome [3] | Potency [4] | Potency [5] | outcome [6] | Potency [7] | Potency [8] | Potency [9] | Potency [10] | outcome [11] | outcome [12] | Potency [13] | outcome [14] | outcome [15] | Potency [16] | Potency [17] | Potency [18]

CCCCCCCCCCOc1cc2c(=O)c(C(=O)OCC)c[nH]c2cc1OCC
inactive: activity change, negative = inhibition [1] -1.76% [at 10.5 µM] | viability change, negative = cytotoxic [2] 4.44% [at 8.39 µM] | activity change, negative = cytotoxicity [3] 5.07% [at 8.39 µM] | activity, negative = inhibition [4] 5.74% [at 8.39 µM] | activation [5] -0.235% [at 8.39 µM] | viability change, negative = cytotoxic [6] 9.28% [at 8.39 µM] | activation [9] -0.126% [at 8.39 µM] | activity change, negative = cytotoxicity [10] 1.84% [at 6.97 µM] | activation (H2AX phosphorylation) [19] 0.376% [at 14 µM] | activation [11] 0.236% [at 7.01 µM] | activity change, negative = cytotoxicity [12] 1.5% [at 14 µM] | activity change, negative = cytotoxicity [15] 3.75% [at 6.97 µM] | activity change, negative = cytotoxic [16] 6.41% [at 6.97 µM] | cytotoxicity [20] -0.138% [at 6.97 µM] | activity change, negative = cytotoxic [17] 0.617% [at 6.97 µM] | cytotoxicity increase [18] 0.78% [at 6.97 µM]

Cc1nc(C2CCCCC2)c(-c2ccc(S(N)(=O)=O)c(F)c2)o1
inactive: Potency [1] | outcome [2] | outcome [3] | Potency [4] | Potency [5] | outcome [6] | Potency [7] | Potency [8] | Potency [9] | Potency [10] | Potency [19] | outcome [11] | outcome [12] | Potency [13] | outcome [14] | outcome [15] | outcome [20] | Potency [17] | Potency [18]

OCCCCCO
inactive: Potency [1] | outcome [2] | outcome [3] | Potency [4] | Potency [5] | outcome [6] | Potency [7] | Potency [8] | Potency [9] | Potency [10] | outcome [11] | outcome [12] | Potency [13] | outcome [14] | outcome [15] | Potency [16] | outcome [20] | Potency [17] | Potency [18]

CN(C)C(=O)Oc1cccc([N+](C)(C)C)c1
inactive: Potency [1] | outcome [2] | outcome [3] | Potency [4] | Potency [5] | outcome [6] | Potency [9] | Potency [10] | Potency [19] | outcome [12] | outcome [15] | Potency [16] | outcome [20] | Potency [17]

CC(C)CC(C)(N)C#N (centres undefined)
inactive: Potency [1] | outcome [2] | outcome [3] | Potency [4] | Potency [5] | outcome [6] | Potency [10] | Potency [19] | outcome [11] | outcome [12] | outcome [15] | Potency [16] | outcome [20] | Potency [17]

CN(C)[C@@H]1C(=O)C(C(=O)NCN2CCCC2)=C(O)[C@@]2(O)C(=O)C3=C(O)c4c(O)cccc4[C@@](C)(O)C3C[C@@H]12 (some centres undefined)
inactive: Potency [1] | outcome [2] | outcome [3] | Potency [4] | Potency [5] | outcome [6] | Potency [9] | Potency [10] | outcome [12] | outcome [15] | Potency [16] | outcome [20] | Potency [17] | Potency [18]
